Measured values taken from PMC10812921, “Transcriptional Coactivator BOB1 (OBF1, OCA-B) Modulates the Specificity of DNA Recognition by the POU-Domain Factors OCT1 and OCT2 in a Monomeric Configuration”.

Key:
POU1 (OCT1 POU domain) = POU1 (OCT1 POU domain) (human, UniProt P14859 260-458); assay: EMSA-SELEX-seq; no BOB1; 20 mM Tris-HCl pH 7.6, 140 mM NaCl, 10% glycerol, 0.5 mM EDTA, 0.05% Triton X-100, 0.1 mg/mL BSA, 0.1 mg/mL poly(dI-dC), 5 mM DTT, room temperature, 20 min; high values mean tight binding; conditions: protein: recombinant; dsDNA, one strand shown
Method in brief: (§1)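 With or without 28 ng coactivator protein, 30 ng of tagged POU-domain protein was combined with 300 ng of a PCR-amplified double-stranded random 35-nt library in 20 μL Tris–HCl pH 7.6 binding buffer for 20 min at RT. The protein came from E. coli BL21 and had been purified under denaturing conditions and renatured. Four rounds of cutting complex bands from native 6% PAGE, elution and PCR amplification preceded Illumina sequencing. The binding preference figure is the percentage of sequenced 8-mers matching a motif pattern.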

POU2 (OCT2 POU domain) = biological target: T1, POU2 (OCT2 POU domain) (human, UniProt P09086 175-386); assay: as above; conditions: protein: recombinant; dsDNA, one strand shown
T1 sequence: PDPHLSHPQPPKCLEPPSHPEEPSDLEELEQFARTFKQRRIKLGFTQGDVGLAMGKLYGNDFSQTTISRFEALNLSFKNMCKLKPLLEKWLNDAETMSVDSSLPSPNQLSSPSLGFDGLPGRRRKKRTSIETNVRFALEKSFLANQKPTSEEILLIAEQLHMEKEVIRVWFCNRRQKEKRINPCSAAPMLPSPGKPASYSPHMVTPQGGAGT
Method in brief: as §1

[1] = biological target: POU1 (OCT1 POU domain);BOB1 (OBF1, OCA-B) (human;human, UniProt P14859;Q16633 260-458;1-256, |); assay: EMSA-SELEX-seq; with BOB1 (ternary complex band); 20 mM Tris-HCl pH 7.6, 140 mM NaCl, 10% glycerol, 0.5 mM EDTA, 0.05% Triton X-100, 0.1 mg/mL BSA, 0.1 mg/mL poly(dI-dC), 5 mM DTT, room temperature, 20 min; high values mean tight binding; conditions: protein: recombinant;recombinant; copies: 1;1; dsDNA, one strand shown
Method in brief: as §1

[2] = biological target: T2, POU2 (OCT2 POU domain);BOB1 (OBF1, OCA-B) (human;human, UniProt P09086;Q16633 175-386;1-256, |); assay: as above; conditions: protein: recombinant;recombinant; copies: 1;1; dsDNA, one strand shown
T2 sequence 1: T1 sequence
T2 sequence 2: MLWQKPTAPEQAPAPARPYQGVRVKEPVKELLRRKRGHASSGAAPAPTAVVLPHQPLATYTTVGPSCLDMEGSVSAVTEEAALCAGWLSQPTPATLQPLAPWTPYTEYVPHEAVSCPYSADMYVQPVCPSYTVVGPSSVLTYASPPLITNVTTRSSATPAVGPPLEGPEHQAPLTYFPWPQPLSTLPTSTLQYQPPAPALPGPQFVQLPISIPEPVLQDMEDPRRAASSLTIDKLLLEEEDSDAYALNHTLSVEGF
Method in brief: as §1

Sequence of POU1 (OCT1 POU domain) (P14859 260-458): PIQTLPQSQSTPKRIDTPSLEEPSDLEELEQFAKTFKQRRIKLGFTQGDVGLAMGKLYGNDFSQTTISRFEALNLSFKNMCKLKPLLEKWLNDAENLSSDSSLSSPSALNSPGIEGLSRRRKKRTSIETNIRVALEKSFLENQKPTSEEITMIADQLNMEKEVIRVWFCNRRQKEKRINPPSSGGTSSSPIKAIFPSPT

Sequence: AGAGCAAA
- binding signal (POU1 (OCT1 POU domain)): 0.0374 % of ANNNNAAN 8-mers
- binding signal (POU2 (OCT2 POU domain)): 0.0293 % of ANNNNAAN 8-mers
- binding signal [1]: 0.0433 % of ANNNNAAN 8-mers
- binding signal [2]: 0.0413 % of ANNNNAAN 8-mers

Sequence: ACTGAAAC
- binding signal (POU1 (OCT1 POU domain)): 0.0164 % of ANNNNAAN 8-mers
- binding signal (POU2 (OCT2 POU domain)): 0.019 % of ANNNNAAN 8-mers
- binding signal [1]: 0.0238 % of ANNNNAAN 8-mers
- binding signal [2]: 0.0173 % of ANNNNAAN 8-mers

Sequence: AATATAAG
- binding signal (POU1 (OCT1 POU domain)): 0.101 % of ANNNNAAN 8-mers
- binding signal (POU2 (OCT2 POU domain)): 0.123 % of ANNNNAAN 8-mers
- binding signal [1]: 0.0886 % of ANNNNAAN 8-mers
- binding signal [2]: 0.0966 % of ANNNNAAN 8-mers

Sequence: ATTATAAA
- binding signal (POU1 (OCT1 POU domain)): 0.152 % of ANNNNAAN 8-mers
- binding signal (POU2 (OCT2 POU domain)): 0.204 % of ANNNNAAN 8-mers
- binding signal [1]: 0.0691 % of ANNNNAAN 8-mers
- binding signal [2]: 0.0801 % of ANNNNAAN 8-mers

Sequence: ATAACAAG
- binding signal (POU1 (OCT1 POU domain)): 0.0458 % of ANNNNAAN 8-mers
- binding signal (POU2 (OCT2 POU domain)): 0.0621 % of ANNNNAAN 8-mers
- binding signal [1]: 0.0355 % of ANNNNAAN 8-mers
- binding signal [2]: 0.0462 % of ANNNNAAN 8-mers

Sequence: AGATCAAA
- binding signal (POU1 (OCT1 POU domain)): 0.0393 % of ANNNNAAN 8-mers
- binding signal (POU2 (OCT2 POU domain)): 0.0483 % of ANNNNAAN 8-mers
- binding signal [1]: 0.0414 % of ANNNNAAN 8-mers
- binding signal [2]: 0.0355 % of ANNNNAAN 8-mers

Sequence: ATCAGAAT
- binding signal (POU1 (OCT1 POU domain)): 0.085 % of ANNNNAAN 8-mers
- binding signal (POU2 (OCT2 POU domain)): 0.116 % of ANNNNAAN 8-mers
- binding signal [1]: 0.0777 % of ANNNNAAN 8-mers
- binding signal [2]: 0.0784 % of ANNNNAAN 8-mers

Sequence: ATGGAAAG
- binding signal (POU1 (OCT1 POU domain)): 0.148 % of ANNNNAAN 8-mers
- binding signal (POU2 (OCT2 POU domain)): 0.112 % of ANNNNAAN 8-mers
- binding signal [1]: 0.199 % of ANNNNAAN 8-mers
- binding signal [2]: 0.129 % of ANNNNAAN 8-mers

Sequence: AATGTAAT
- binding signal (POU1 (OCT1 POU domain)): 0.169 % of ANNNNAAN 8-mers
- binding signal (POU2 (OCT2 POU domain)): 0.181 % of ANNNNAAN 8-mers
- binding signal [1]: 0.109 % of ANNNNAAN 8-mers
- binding signal [2]: 0.137 % of ANNNNAAN 8-mers

Sequence: AAGCCAAT
- binding signal (POU1 (OCT1 POU domain)): 0.0282 % of ANNNNAAN 8-mers
- binding signal (POU2 (OCT2 POU domain)): 0.0247 % of ANNNNAAN 8-mers
- binding signal [1]: 0.0261 % of ANNNNAAN 8-mers
- binding signal [2]: 0.0272 % of ANNNNAAN 8-mers

Sequence: AATAGAAA
- binding signal (POU1 (OCT1 POU domain)): 0.0759 % of ANNNNAAN 8-mers
- binding signal (POU2 (OCT2 POU domain)): 0.0972 % of ANNNNAAN 8-mers
- binding signal [1]: 0.0858 % of ANNNNAAN 8-mers
- binding signal [2]: 0.071 % of ANNNNAAN 8-mers

Sequence: ACAAGAAC
- binding signal (POU1 (OCT1 POU domain)): 0.0214 % of ANNNNAAN 8-mers
- binding signal (POU2 (OCT2 POU domain)): 0.0201 % of ANNNNAAN 8-mers
- binding signal [1]: 0.0144 % of ANNNNAAN 8-mers
- binding signal [2]: 0.0297 % of ANNNNAAN 8-mers

Sequence: AACTAAAG
- binding signal (POU1 (OCT1 POU domain)): 0.024 % of ANNNNAAN 8-mers
- binding signal (POU2 (OCT2 POU domain)): 0.0311 % of ANNNNAAN 8-mers
- binding signal [1]: 0.0293 % of ANNNNAAN 8-mers
- binding signal [2]: 0.0355 % of ANNNNAAN 8-mers

Sequence: ATGACAAA
- binding signal (POU1 (OCT1 POU domain)): 0.0622 % of ANNNNAAN 8-mers
- binding signal (POU2 (OCT2 POU domain)): 0.0639 % of ANNNNAAN 8-mers
- binding signal [1]: 0.0539 % of ANNNNAAN 8-mers
- binding signal [2]: 0.0479 % of ANNNNAAN 8-mers

Sequence: AGGCAAAC
- binding signal (POU1 (OCT1 POU domain)): 0.0866 % of ANNNNAAN 8-mers
- binding signal (POU2 (OCT2 POU domain)): 0.0512 % of ANNNNAAN 8-mers
- binding signal [1]: 0.157 % of ANNNNAAN 8-mers
- binding signal [2]: 0.0817 % of ANNNNAAN 8-mers

Sequence: ATATCAAT
- binding signal (POU1 (OCT1 POU domain)): 0.117 % of ANNNNAAN 8-mers
- binding signal (POU2 (OCT2 POU domain)): 0.139 % of ANNNNAAN 8-mers
- binding signal [1]: 0.0804 % of ANNNNAAN 8-mers
- binding signal [2]: 0.0776 % of ANNNNAAN 8-mers

Sequence: AGACCAAT
- binding signal (POU1 (OCT1 POU domain)): 0.0275 % of ANNNNAAN 8-mers
- binding signal (POU2 (OCT2 POU domain)): 0.0219 % of ANNNNAAN 8-mers
- binding signal [1]: 0.0261 % of ANNNNAAN 8-mers
- binding signal [2]: 0.033 % of ANNNNAAN 8-mers

Sequence: AACGTAAT
- binding signal (POU1 (OCT1 POU domain)): 0.077 % of ANNNNAAN 8-mers
- binding signal (POU2 (OCT2 POU domain)): 0.0823 % of ANNNNAAN 8-mers
- binding signal [1]: 0.0546 % of ANNNNAAN 8-mers
- binding signal [2]: 0.071 % of ANNNNAAN 8-mers

Sequence: AAGCGAAG
- binding signal (POU1 (OCT1 POU domain)): 0.0271 % of ANNNNAAN 8-mers
- binding signal (POU2 (OCT2 POU domain)): 0.027 % of ANNNNAAN 8-mers
- binding signal [1]: 0.0238 % of ANNNNAAN 8-mers
- binding signal [2]: 0.0231 % of ANNNNAAN 8-mers

Sequence: AGCCGAAG
- binding signal (POU1 (OCT1 POU domain)): 0.0168 % of ANNNNAAN 8-mers
- binding signal (POU2 (OCT2 POU domain)): 0.0201 % of ANNNNAAN 8-mers
- binding signal [1]: 0.0195 % of ANNNNAAN 8-mers
- binding signal [2]: 0.0182 % of ANNNNAAN 8-mers

Sequence: AGTCTAAG
- binding signal (POU1 (OCT1 POU domain)): 0.0236 % of ANNNNAAN 8-mers
- binding signal (POU2 (OCT2 POU domain)): 0.0322 % of ANNNNAAN 8-mers
- binding signal [1]: 0.0343 % of ANNNNAAN 8-mers
- binding signal [2]: 0.0297 % of ANNNNAAN 8-mers

Sequence: ACTTAAAT
- binding signal (POU1 (OCT1 POU domain)): 0.0767 % of ANNNNAAN 8-mers
- binding signal (POU2 (OCT2 POU domain)): 0.11 % of ANNNNAAN 8-mers
- binding signal [1]: 0.0714 % of ANNNNAAN 8-mers
- binding signal [2]: 0.057 % of ANNNNAAN 8-mers

Sequence: ACTAAAAG
- binding signal (POU1 (OCT1 POU domain)): 0.0282 % of ANNNNAAN 8-mers
- binding signal (POU2 (OCT2 POU domain)): 0.0368 % of ANNNNAAN 8-mers
- binding signal [1]: 0.0332 % of ANNNNAAN 8-mers
- binding signal [2]: 0.0297 % of ANNNNAAN 8-mers

Sequence: ACTGAAAT
- binding signal (POU1 (OCT1 POU domain)): 0.0522 % of ANNNNAAN 8-mers
- binding signal (POU2 (OCT2 POU domain)): 0.0639 % of ANNNNAAN 8-mers
- binding signal [1]: 0.0472 % of ANNNNAAN 8-mers
- binding signal [2]: 0.0495 % of ANNNNAAN 8-mers

Sequence: ACGAGAAG
- binding signal (POU1 (OCT1 POU domain)): 0.0217 % of ANNNNAAN 8-mers
- binding signal (POU2 (OCT2 POU domain)): 0.0288 % of ANNNNAAN 8-mers
- binding signal [1]: 0.0269 % of ANNNNAAN 8-mers
- binding signal [2]: 0.0347 % of ANNNNAAN 8-mers

Sequence: ACATTAAC
- binding signal (POU1 (OCT1 POU domain)): 0.0984 % of ANNNNAAN 8-mers
- binding signal (POU2 (OCT2 POU domain)): 0.115 % of ANNNNAAN 8-mers
- binding signal [1]: 0.0402 % of ANNNNAAN 8-mers
- binding signal [2]: 0.0363 % of ANNNNAAN 8-mers

Sequence: AACTGAAC
- binding signal (POU1 (OCT1 POU domain)): 0.0179 % of ANNNNAAN 8-mers
- binding signal (POU2 (OCT2 POU domain)): 0.019 % of ANNNNAAN 8-mers
- binding signal [1]: 0.0168 % of ANNNNAAN 8-mers
- binding signal [2]: 0.0182 % of ANNNNAAN 8-mers

Sequence: ATTGAAAG
- binding signal (POU1 (OCT1 POU domain)): 0.0603 % of ANNNNAAN 8-mers
- binding signal (POU2 (OCT2 POU domain)): 0.0604 % of ANNNNAAN 8-mers
- binding signal [1]: 0.0632 % of ANNNNAAN 8-mers
- binding signal [2]: 0.0611 % of ANNNNAAN 8-mers
